About 7,900 targets were measured; listed, in parts, are those with a hit and a random draw of the rest. About 0.6% of all pairs of compound and target were hits. A number with no mark means an inactive call.
What was measured:
Assay in all cases: log2 fold change, soluble protein after heating vs DMSO (PISA); higher = thermal stabilisation; K562 cells, 10 uM, 30 min; active = over 0.2 and 3.5 SD of the protein, either way, in both replicates (recomputed)
[1] = compound: CS(=O)(=O)c1ccc(-c2cnc(N)c(C(=O)Nc3ccccc3)n2)cc1
Summary of the method: (§1)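 Aliquots of K562 cells (2×10^6 cells/mL) treated with 10 μM compound for 30 min were heated for 3 min over 48°C-58°C. After pooling and extraction in PBS with 0.5% NP-40 at 4°C, soluble protein from a 21,000xg, 90 min spin was quantified by TMTpro 16plex LC-MS/MS with channel sums equalised. Thermal stability is expressed against control samples, from duplicates, as a log2 fold change.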

crizotinib = compound: C[C@@H](Oc1cc(-c2cnn(C3CCNCC3)c2)cnc1N)c1c(Cl)ccc(F)c1Cl [crizotinib]
Summary of the method: as §1

[2] = compound: C[C@@H]1COCCN1C2=NC(=NC(=C2)C3(CC3)S(=O)(=O)C)C4=C5C=CNC5=CC=C4
Summary of the method: as §1

[3] = compound: C[C@H](C1=CC=C(C=C1)C(=O)NC2=C3C=CNC3=NC=C2)N
Summary of the method: as §1

duvelisib = compound: C[C@H](Nc1ncnc2nc[nH]c12)c1cc2cccc(Cl)c2c(=O)n1-c1ccccc1 [duvelisib]
Summary of the method: as §1

gandotinib = compound: Cc1cc(Nc2cc(CN3CCOCC3)c3nc(C)c(Cc4ccc(Cl)cc4F)n3n2)n[nH]1 [gandotinib]
Summary of the method: as §1

tozasertib = compound: Cc1cc(Nc2cc(N3CCN(C)CC3)nc(Sc3ccc(NC(=O)C4CC4)cc3)n2)n[nH]1 [tozasertib]
Summary of the method: as §1

[4] = compound: Cc1cc(SCc2sc(-c3ccc(C(F)(F)F)cc3)nc2C)ccc1OCC(=O)O
Summary of the method: as §1

doramapimod = compound: Cc1ccc(-n2nc(C(C)(C)C)cc2NC(=O)Nc2ccc(OCCN3CCOCC3)c3ccccc23)cc1 [doramapimod]
Summary of the method: as §1

ispinesib = compound: Cc1ccc(C(=O)N(CCCN)[C@@H](c2nc3cc(Cl)ccc3c(=O)n2Cc2ccccc2)C(C)C)cc1 [ispinesib]
Summary of the method: as §1

bafetinib = compound: Cc1ccc(NC(=O)c2ccc(CN3CC[C@H](N(C)C)C3)c(C(F)(F)F)c2)cc1Nc1nccc(-c2cncnc2)n1 [bafetinib]
Summary of the method: as §1

[5] = compound: Cc1cccc(CC(=O)N2CCc3c2ccc(-c2cn(C)c4ncnc(N)c24)c3F)n1
Summary of the method: as §1

nilotinib = compound: Cc1cn(-c2cc(NC(=O)c3ccc(C)c(Nc4nccc(-c5cccnc5)n4)c3)cc(C(F)(F)F)c2)cn1 [nilotinib]
Summary of the method: as §1

[6] = compound: Cc1nc(Nc2n[nH]c3c2CN(C(=O)N[C@H](CN(C)C)c2ccccc2)C3(C)C)c2sccc2n1
Summary of the method: as §1

dasatinib = compound: Cc1nc(Nc2ncc(C(=O)Nc3c(C)cccc3Cl)s2)cc(N2CCN(CCO)CC2)n1 [dasatinib]
Summary of the method: as §1

[7] = compound: Cc1ncc(-c2ccnc(Nc3ccc(S(C)(=O)=O)cc3)n2)n1C(C)C
Summary of the method: as §1

[8] = compound: Cn1cc(-c2ccc3c(c2)CCN3C(=O)Cc2cccc(C(F)(F)F)c2)c2c(N)ncnc21
Summary of the method: as §1

[9] = compound: Cn1cc(-c2ccc3nnc(C(F)(F)c4ccc5ncccc5c4)n3n2)cn1
Summary of the method: as §1

tipifarnib = compound: Cn1cncc1[C@@](N)(c1ccc(Cl)cc1)c1ccc2c(c1)c(-c1cccc(Cl)c1)cc(=O)n2C [tipifarnib]
Summary of the method: as §1

mubritinib = compound: FC(F)(F)c1ccc(/C=C/c2nc(COc3ccc(CCCCn4ccnn4)cc3)co2)cc1 [mubritinib]
Summary of the method: as §1

UniProt P12277, sequence (P12277 whole entry, looked up): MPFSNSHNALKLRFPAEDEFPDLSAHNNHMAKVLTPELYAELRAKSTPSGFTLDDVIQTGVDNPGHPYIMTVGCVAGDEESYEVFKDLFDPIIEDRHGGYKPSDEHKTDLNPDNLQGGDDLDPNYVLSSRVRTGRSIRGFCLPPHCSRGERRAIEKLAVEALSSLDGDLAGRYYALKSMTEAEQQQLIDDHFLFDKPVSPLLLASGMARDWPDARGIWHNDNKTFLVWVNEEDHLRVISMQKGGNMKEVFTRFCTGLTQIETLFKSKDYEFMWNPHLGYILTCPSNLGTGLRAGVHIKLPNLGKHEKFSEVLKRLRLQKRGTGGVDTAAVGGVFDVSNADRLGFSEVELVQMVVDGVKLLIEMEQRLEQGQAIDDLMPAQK
UniProt Q9ULV3, sequence (Q9ULV3 whole entry, looked up): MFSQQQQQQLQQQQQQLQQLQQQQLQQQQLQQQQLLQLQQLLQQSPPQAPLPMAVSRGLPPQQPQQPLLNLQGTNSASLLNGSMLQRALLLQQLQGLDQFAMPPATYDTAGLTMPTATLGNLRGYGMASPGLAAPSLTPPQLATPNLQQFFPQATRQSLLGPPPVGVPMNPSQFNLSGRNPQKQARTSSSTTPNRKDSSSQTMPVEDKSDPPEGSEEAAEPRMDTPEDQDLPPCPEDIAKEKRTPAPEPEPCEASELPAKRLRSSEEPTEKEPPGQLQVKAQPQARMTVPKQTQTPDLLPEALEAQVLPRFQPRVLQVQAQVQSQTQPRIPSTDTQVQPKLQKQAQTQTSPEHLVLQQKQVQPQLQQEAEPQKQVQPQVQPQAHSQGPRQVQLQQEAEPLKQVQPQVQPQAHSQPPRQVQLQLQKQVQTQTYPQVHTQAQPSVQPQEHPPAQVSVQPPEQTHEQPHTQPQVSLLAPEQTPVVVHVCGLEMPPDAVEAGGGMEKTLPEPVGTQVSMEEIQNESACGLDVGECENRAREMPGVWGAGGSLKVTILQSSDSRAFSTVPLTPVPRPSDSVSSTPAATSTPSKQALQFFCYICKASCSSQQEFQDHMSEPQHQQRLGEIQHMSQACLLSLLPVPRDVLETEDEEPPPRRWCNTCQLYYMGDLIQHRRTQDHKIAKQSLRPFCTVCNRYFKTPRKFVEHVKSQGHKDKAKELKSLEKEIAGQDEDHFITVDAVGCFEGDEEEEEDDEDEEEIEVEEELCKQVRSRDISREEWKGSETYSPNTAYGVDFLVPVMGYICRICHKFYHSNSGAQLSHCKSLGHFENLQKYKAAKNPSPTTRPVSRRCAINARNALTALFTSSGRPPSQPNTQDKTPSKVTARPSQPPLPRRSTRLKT
UniProt P41240, sequence (P41240 whole entry, looked up): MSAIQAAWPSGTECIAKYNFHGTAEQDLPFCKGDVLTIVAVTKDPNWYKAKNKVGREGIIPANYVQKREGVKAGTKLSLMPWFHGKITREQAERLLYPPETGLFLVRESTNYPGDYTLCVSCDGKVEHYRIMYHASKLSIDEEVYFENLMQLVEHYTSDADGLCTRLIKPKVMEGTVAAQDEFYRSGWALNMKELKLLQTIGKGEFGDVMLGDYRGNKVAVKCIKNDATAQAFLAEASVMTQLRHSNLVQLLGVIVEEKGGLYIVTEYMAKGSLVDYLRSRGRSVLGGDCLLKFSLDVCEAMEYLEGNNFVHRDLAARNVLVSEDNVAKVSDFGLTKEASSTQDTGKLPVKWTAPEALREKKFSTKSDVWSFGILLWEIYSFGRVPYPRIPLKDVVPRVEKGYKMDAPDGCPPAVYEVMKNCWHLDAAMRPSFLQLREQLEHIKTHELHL
UniProt Q5JTJ3, sequence (Q5JTJ3 whole entry, looked up): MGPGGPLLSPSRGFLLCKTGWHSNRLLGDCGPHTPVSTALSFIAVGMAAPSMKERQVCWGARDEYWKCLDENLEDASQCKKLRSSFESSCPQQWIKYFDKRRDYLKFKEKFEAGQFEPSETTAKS
UniProt Q8WUX2, sequence (Q8WUX2 whole entry, looked up): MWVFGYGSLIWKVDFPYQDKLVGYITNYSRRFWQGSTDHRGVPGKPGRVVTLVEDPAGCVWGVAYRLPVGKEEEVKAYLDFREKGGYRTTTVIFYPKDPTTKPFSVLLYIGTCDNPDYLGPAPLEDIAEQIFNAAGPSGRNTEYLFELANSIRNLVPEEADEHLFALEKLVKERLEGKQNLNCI
UniProt Q7KZN9, sequence (Q7KZN9 whole entry, looked up): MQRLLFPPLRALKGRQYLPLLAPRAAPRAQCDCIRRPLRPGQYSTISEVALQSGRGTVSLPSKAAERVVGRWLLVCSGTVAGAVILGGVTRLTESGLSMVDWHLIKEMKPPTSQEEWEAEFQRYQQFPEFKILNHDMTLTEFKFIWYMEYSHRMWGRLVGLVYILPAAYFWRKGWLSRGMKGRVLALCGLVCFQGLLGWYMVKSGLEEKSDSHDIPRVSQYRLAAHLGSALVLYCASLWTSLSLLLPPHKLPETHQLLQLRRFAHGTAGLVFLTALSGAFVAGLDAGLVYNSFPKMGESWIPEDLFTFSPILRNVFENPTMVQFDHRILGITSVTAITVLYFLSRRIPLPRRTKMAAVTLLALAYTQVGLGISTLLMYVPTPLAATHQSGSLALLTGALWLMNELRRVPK
UniProt Q8IWY9, sequence (Q8IWY9 whole entry, looked up): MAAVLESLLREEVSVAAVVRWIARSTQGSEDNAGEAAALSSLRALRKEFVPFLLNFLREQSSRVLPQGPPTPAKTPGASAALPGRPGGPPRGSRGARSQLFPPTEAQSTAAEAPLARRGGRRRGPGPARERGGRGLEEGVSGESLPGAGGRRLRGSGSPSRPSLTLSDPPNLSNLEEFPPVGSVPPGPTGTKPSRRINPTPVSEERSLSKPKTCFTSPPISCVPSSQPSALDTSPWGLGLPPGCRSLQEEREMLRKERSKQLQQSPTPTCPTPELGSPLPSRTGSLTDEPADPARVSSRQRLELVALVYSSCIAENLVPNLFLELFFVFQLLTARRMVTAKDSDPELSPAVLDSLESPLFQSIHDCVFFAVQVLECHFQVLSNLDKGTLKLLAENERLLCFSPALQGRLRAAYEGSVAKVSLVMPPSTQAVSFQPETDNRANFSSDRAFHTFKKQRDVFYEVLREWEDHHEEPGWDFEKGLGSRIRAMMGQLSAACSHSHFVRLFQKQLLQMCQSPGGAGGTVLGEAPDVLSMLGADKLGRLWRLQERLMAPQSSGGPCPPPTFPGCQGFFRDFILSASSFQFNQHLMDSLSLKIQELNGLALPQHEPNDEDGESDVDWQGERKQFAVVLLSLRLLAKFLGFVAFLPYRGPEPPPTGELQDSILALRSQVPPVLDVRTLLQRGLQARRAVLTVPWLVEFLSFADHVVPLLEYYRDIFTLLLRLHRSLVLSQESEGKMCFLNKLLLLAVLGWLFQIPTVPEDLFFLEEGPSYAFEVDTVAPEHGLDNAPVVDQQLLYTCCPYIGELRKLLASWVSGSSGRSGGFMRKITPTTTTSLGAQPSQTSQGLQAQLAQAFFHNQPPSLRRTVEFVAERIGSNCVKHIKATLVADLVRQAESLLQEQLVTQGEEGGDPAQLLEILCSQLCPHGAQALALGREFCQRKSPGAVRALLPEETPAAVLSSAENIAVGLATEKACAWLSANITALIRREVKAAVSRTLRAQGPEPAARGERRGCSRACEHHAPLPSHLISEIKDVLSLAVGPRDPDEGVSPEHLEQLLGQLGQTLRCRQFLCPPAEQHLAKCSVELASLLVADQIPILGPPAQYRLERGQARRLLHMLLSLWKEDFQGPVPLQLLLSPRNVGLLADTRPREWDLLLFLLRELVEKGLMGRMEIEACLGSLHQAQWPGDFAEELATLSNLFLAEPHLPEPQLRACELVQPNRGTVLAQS
UniProt P68400, sequence (P68400 whole entry, looked up): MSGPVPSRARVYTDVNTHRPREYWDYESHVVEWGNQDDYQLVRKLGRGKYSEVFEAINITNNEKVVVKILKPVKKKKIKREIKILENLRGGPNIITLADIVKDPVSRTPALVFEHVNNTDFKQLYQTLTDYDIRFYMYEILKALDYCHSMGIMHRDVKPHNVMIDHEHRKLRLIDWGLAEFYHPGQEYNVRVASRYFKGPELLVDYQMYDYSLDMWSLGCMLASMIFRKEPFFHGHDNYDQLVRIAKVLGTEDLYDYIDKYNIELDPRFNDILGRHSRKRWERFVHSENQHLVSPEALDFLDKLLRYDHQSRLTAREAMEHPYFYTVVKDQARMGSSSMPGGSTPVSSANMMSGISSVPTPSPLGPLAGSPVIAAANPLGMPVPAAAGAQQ

Target | log2 fold change [1] | log2 fold change (crizotinib) | log2 fold change [2] | log2 fold change [3] | log2 fold change (duvelisib) | log2 fold change (gandotinib) | log2 fold change (tozasertib) | log2 fold change [4] | log2 fold change (doramapimod) | log2 fold change (ispinesib) | log2 fold change (bafetinib) | log2 fold change [5] | log2 fold change (nilotinib) | log2 fold change [6] | log2 fold change (dasatinib) | log2 fold change [7] | log2 fold change [8] | log2 fold change [9] | log2 fold change (tipifarnib) | log2 fold change (mubritinib)
CIZ1 (UniProt Q9ULV3) | -0.008 | -0.097 | 0.017 | -0.079 | 0.004 | -0.121 | 0.022 | 0.016 | 0.005 | -0.015 | -0.063 | 0.013 | 0.016 | -0.181 | -0.016 | -0.063 | 0.021 | -0.066 | 0.008 | 0.019
CDAN1 (UniProt Q8IWY9) | 0.058 | 0.024 | 0.175 | 0.066 | 0.025 | -0.054 | -0.098 | 0.008 | 0.034 | -0.02 | -0.012 | -0.014 | 0.064 | -0.195 | -0.582 (active) | -0.017 | -0.023 | 0.008 | 0.011 | 0.056
CHAC2 (UniProt Q8WUX2) | 0.026 | 0.048 | 0.021 | -0.071 | 0.04 | -0.014 | 0.059 | 0.008 | -0.021 | 0.071 | -0.052 | -0.003 | 0.078 | -0.153 | 0.012 | 0.012 | -0.004 | -0.006 | -0.037 | 0.045
CSK (UniProt P41240) | 0.082 | -0.033 | 0.112 | -0.004 | -0.018 | -0.018 | 0.026 | 0.046 | 0.003 | -0.028 | 0.088 | 0.019 | 0.126 | -0.001 | 0.137 | 0.017 | 0.019 | -0.031 | -0.129 | 0.107
COX15 (UniProt Q7KZN9) | -0.008 | -0.015 | 0.041 | 0.006 | 0.035 | -0.07 | -0.029 | -0.033 | -0.023 | -0.016 | 0.09 | -0.02 | -0.013 | 0.02 | 0.078 | -0.034 | 0.008 | -0.023 | 0.046 | 0.038
CSNK2A1 (UniProt P68400) | 0.055 | -0.04 | 0.016 | -0.17 | 0.01 | 0.043 | -0.004 | 0.005 | -0.022 | 0.029 | -0.02 | -0.073 | 0.032 | 0.019 | -0.03 | -0.055 | -0.019 | 0.035 | 0.03 | -0.019
COA6 isoform 2 (UniProt Q5JTJ3) | 0.026 | -0.001 | -0.07 | -0.155 | 0.068 | 0.082 | 0.109 | 0.159 | 0 | 0.035 | -0.093 | 0.002 | -0.064 | 0.02 | -0.017 | 0.012 | -0.097 | 0.035 | -0.008 | 0.041
CKB (UniProt P12277) | 0.059 | -0.174 | 0.077 | 0.053 | 0.031 | -0.109 | -0.058 | 0.021 | -0.009 | -0.022 | 0.02 | 0.02 | 0.051 | 0.037 | -0.142 | -0.008 | 0.081 | 0.01 | -0.057 | 0.062

— the supplement of paper PMC10849652
